PubChem BioAssay (NCATS)
“And” between values parts separate entries of the source, which are not always exact repeats. Equal entries are not always repeated. Records with an inconclusive call do not appear. The source made the active and inactive calls. Unless noted, calls come from the whole dose curve; as a rule, active = well fitted cell-killing curve with a large enough effect; inconclusive = small, poorly fitted or top-dose-only effect; inactive = flat fitted curve, though single readings scatter.

Assays:
[1] = Cell Viability - LYMP2-002 (AID 977);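 note: series mostly up to about 92 µM; plate controls were DMSO only for no effect and 92 µM tetraoctylammonium bromide for full effect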
In short: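 Luminescent ATP readout (CellTiter-Glo, 30 min room temperature) after 24 h compound exposure at 37 C of a human lymphoblastoid line, 2500 cells/well. AC50 values derived by standard Hill fitting of qHTS concentration-response data.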

[2] = Cell Viability - LYMP2-006 (AID 978); note: series mostly up to about 92 µM; % is set by controls: 0 for no effect and ±100 for the full control effect; nearly all actives have a fitted effect of over 60% in size
In short: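 Potency values are Hill-fit AC50s for decreases in intracellular ATP (CellTiter-Glo luminescence). LYMP2-006 lymphoblastoid cells, 2500 per well, were exposed to compound in complete culture medium for 24 hr at 37 C.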

[3] = Cell Viability - LYMP2-007 (AID 979);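 note: cells exposed to compound for 24 h before reading; 0% = DMSO only and the negative end = 92 µM tetraoctylammonium bromide; nearly all actives have a fitted effect of over 60% in size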
In short: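 Human lymphoblastoid cells (2500/well) were plated in complete medium, incubated 5 hr at 37 C, then exposed to compounds for 24 hr at 37 C. Intracellular ATP was read by CellTiter-Glo luminescence after 30 min at room temperature; AC50 from Hill fits.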

[4] = Cell Viability - LYMP2-008 (AID 980); note: % is set by controls: 0 for no effect and ±100 for the full control effect; nearly all actives have a fitted effect of over 60% in size
In short: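 Human lymphoblastoid cells (2500/well) were plated, held 5 hr at 37 C, then exposed to compounds for 24 hr at 37 C in complete medium. Intracellular ATP was read by CellTiter-Glo luminescence; AC50 from Hill-fitted concentration-response.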

[5] = Cell Viability - LYMP2-010 (AID 981); note: % is set by controls: 0 for no effect and ±100 for the full control effect; nearly all actives have a fitted effect of over 55% in size
In short: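 Human lymphoblastoid LYMP2-010 cells (2500/well) were preincubated 5 hr at 37 C, then exposed to compounds for 24 hr at 37 C in complete medium. Intracellular ATP was measured by CellTiter-Glo luminescence after 30 min at room temperature; AC50 from Hill-fitted concentration-response.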

[6] = Cell Viability - LYMP2-012 (AID 982);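 note: cellular ATP by luciferase luminescence where a drop means cytotoxicity; cells exposed to compound for one day before reading; 0% = DMSO only and full loss = 92 µM tetraoctylammonium bromide; nearly all actives have a fitted effect of over 55% in size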
[7] = Cell Viability - LYMP2-014 (AID 983);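 note: series mostly up to about 92 µM; plate controls were DMSO only for no effect and 92 µM tetraoctylammonium bromide for full effect; nearly all actives have a fitted effect of over 50% in size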
In short: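 Human lymphoblastoid cells (2500/well) were pre-incubated 5 hr at 37 C, then exposed to compounds in complete medium for 24 hr at 37 C. Intracellular ATP was read by CellTiter-Glo luminescence after 30 min at room temperature; AC50 from Hill fits.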

[8] = Cell Viability - LYMP2-016 (AID 984); note: % is set by controls: 0 for no effect and ±100 for the full control effect; nearly all actives have a fitted effect of over 55% in size
In short: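 Cytotoxicity was scored by luminescent ATP content (CellTiter-Glo) after 24 h compound exposure at 37 C of a human lymphoblastoid line at 2500 cells/well. Concentration-response data were fitted to the Hill equation for AC50.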

[9] = Cell Viability - LYMP2-018 (AID 985);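 note: compound exposure lasted 24 hr at 37 °C; plate controls were DMSO only for no effect and tetraoctylammonium bromide at 92 µM for full effect; nearly all actives have a fitted effect of over 50% in size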
In short: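 Human lymphoblastoid cells (2500/well) were pre-incubated 5 hr at 37 C, then exposed to compounds for 24 hr at 37 C in complete medium. Viability was read as intracellular ATP by CellTiter-Glo luminescence; AC50 values came from Hill-equation fits.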

[10] = Cell Viability - LYMP2-020 (AID 986);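 note: series mostly up to about 92 µM; plate controls were DMSO only for no effect and tetraoctylammonium bromide at 92 µM for full effect; nearly all actives have a fitted effect of over 55% in size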
In short: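 Human lymphoblastoid cells, 2500/well, were pre-incubated 5 hr at 37 C, then exposed to compounds for 24 hr at 37 C in complete medium. Intracellular ATP was read by CellTiter-Glo luminescence, and AC50 was derived by Hill fitting of concentration-response data.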

[11] = Cell Viability - LYMP2-022 (AID 987)
In short: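 Human lymphoblastoid cells, 2500/well, preincubated 5 hr at 37 C, then exposed to compounds over a concentration range for 24 hr at 37 C in complete medium. Viability read as intracellular ATP by CellTiter-Glo luminescence after 30 min at room temperature; AC50 from Hill fits.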

[12] = Cell Viability - LYMP2-024 (AID 988);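 note: plate controls were DMSO only for no effect and 92 µM tetraoctylammonium bromide for full effect; nearly all actives have a fitted effect of over 60% in size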
In short: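 Human lymphoblastoid cells (2500/well) in complete medium were preincubated 5 hr at 37 C, then exposed to compounds for 24 hr at 37 C. Intracellular ATP was read by CellTiter-Glo luminescence; AC50 from Hill-equation fits of concentration-response data.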

[13] = Cell Viability - LYMP2-026 (AID 989); note: % is set by controls: 0 for no effect and ±100 for the full control effect; nearly all actives have a fitted effect of over 50% in size
In short: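 Human lymphoblastoid cells (2500/well) in complete medium were preincubated 5 hr at 37 C, then exposed to compounds for 24 hr at 37 C. Cellular ATP was read by CellTiter-Glo luminescence; AC50 from Hill-equation fits of concentration-response data.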

[14] = Cell Viability - LYMP1-002 - Assay at 24 hr (AID 993); note: % is set by controls: 0 for no effect and ±100 for the full control effect
In short: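 Human lymphoblastoid LYMP1-002 cells, 2500/well in complete medium, were treated with compounds for 24 h at 37 C; intracellular ATP was read by CellTiter-Glo luminescence. AC50 values came from Hill-equation fits of qHTS concentration-response data.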

[15] = Cell Viability - LYMP1-002 - Assay at 40 hr (AID 994)
In short: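 Human lymphoblastoid cells, 2500/well in complete medium, were preincubated 5 hr at 37 C, then exposed to compounds for 40 hr at 37 C. Intracellular ATP was read by CellTiter-Glo luminescence after 30 min at room temperature; AC50 from Hill-equation fits.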

[16] = qHTS Assay for Identification of Small Molecule Inducers of Hypoxia Response (AID 2120; active = well fitted curve in the direction sought with a large enough effect in the signal ratio, with a control signal flat, not every such curve was filed as active; the % refers to the signal ratio; note: 0% is about no effect)
In short: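 HRE-beta-lactamase reporter in CellSensor HRE-bla ME-180 cells, 2500 cells/well in Opti-MEM with 0.5% dialyzed FBS; compounds tested as titration series, 17 h at 37 degrees C. CCF4 substrate 2.5 h at room temperature; AC50 from 460/530 nm ratio.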

[17] = target: Bile acid receptor (Homo sapiens) (UniProt Q96RI1); experiment: qHTS assay for small molecule agonists of farnesoid X receptor signaling (AID 588527; calls by dose curve;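 note: series mostly up to about 77 µM; 0% = vehicle basal and 100% = reference agonist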); conditions: HEK293T FXR-UAS-bla, beta-lactamase ratio, 16 h; stronger effect = higher value
Chain of Bile acid receptor (Homo sapiens) (Q96RI1 whole entry, looked up): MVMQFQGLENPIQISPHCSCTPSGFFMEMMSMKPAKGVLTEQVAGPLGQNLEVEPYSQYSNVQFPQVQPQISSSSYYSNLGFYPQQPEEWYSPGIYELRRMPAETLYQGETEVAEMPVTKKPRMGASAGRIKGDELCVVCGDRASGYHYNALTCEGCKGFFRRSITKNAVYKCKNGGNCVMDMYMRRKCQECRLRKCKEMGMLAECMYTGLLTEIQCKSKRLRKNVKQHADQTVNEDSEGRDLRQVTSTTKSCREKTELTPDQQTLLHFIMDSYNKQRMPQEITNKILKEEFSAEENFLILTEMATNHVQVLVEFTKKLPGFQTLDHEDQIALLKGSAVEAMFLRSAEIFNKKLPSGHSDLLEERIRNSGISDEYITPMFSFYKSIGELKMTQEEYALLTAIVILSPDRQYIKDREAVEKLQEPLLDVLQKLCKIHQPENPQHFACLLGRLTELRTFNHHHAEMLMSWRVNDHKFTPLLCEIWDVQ
In short: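 Read-out: beta-lactamase reporter fluorescence with CCF4 substrate in GeneBLAzer FXR-UAS-bla HEK293T cells, after 16 h compound exposure at 37 C. Response scaled between DMSO basal (0%) and chenodeoxycholic acid at 100 uM (100%).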

[18] = target: Glucocorticoid receptor (Homo sapiens) (UniProt P04150); experiment: qHTS assay for small molecule agonists of glucocorticoid receptor signaling (AID 588532; active = well fitted curve in the direction sought with a large enough effect in the signal ratio, with a control signal flat; the % refers to the signal ratio;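 note: 100% = dexamethasone at 0.1 µM and 0% = DMSO only wells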); conditions: HeLa MMTV-bla, beta-lactamase ratio, agonist, 18 h; stronger effect = higher value; percent of dexamethasone control, DMSO zero
Chain of Glucocorticoid receptor (Homo sapiens) (P04150 whole entry, looked up): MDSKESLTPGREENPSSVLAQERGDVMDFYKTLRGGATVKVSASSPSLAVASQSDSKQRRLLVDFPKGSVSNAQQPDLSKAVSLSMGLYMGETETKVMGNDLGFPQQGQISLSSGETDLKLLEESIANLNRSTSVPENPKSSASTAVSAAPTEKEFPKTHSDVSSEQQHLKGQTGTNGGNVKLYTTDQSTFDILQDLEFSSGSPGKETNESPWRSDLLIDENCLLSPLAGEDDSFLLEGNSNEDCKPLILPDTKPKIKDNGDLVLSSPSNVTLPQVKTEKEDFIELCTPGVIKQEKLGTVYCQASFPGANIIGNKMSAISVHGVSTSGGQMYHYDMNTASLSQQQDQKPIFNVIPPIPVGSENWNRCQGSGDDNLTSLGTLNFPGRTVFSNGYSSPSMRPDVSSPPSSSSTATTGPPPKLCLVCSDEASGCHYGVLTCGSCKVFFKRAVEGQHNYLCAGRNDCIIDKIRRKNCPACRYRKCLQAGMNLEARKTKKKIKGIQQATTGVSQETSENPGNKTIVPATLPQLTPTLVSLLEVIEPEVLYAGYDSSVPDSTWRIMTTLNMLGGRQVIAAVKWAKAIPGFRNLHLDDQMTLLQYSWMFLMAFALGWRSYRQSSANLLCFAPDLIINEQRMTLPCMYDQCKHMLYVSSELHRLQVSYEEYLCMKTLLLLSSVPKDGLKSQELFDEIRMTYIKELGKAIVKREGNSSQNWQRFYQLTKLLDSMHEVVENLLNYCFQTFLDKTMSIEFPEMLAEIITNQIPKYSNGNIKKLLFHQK
In short: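 Stimulation of a glucocorticoid response element-driven beta-lactamase gene was measured in HeLa cells. Responses were scaled between DMSO basal and 0.1 uM dexamethasone, then fitted for half-maximal stimulation.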

[19] = target: Glucocorticoid receptor (Homo sapiens) (UniProt P04150); experiment: qHTS assay for small molecule antagonists of glucocorticoid receptor signaling (AID 588533; active = well fitted inhibition curve with a large enough effect in the signal ratio, with a control signal flat, not every such curve was filed as active; the % refers to the signal ratio;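 note: cells stimulated with 2 nM dexamethasone as agonist; % is set by controls: 0 for no effect and ±100 for the full control effect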)
In short: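 Antagonist-mode qHTS: compound titrations added to GRE-bla HeLa cells, then dexamethasone 2 nM final; 18 h, 37 C. CCF4 FRET fluorescence normalized to dexamethasone and DMSO; IC50 from Hill fit.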

[20] = qHTS assay for small molecule antagonists of peroxisome proliferator-activated receptor delta signaling (AID 588535; active = well fitted inhibition curve with a large enough effect in the signal ratio, with a control signal flat, not every such curve was filed as active; the % refers to the signal ratio;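 for max response: cells co-treated with a PPAR-delta agonist as stimulator during compound exposure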); conditions: HEK293T PPARd-UAS-bla, beta-lactamase FRET ratio, 18 h; 460 nm channel
In short: (§1)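 GeneBLAzer PPAR-delta-UAS-bla HEK293T cells in medium with 2% charcoal/dextran FBS were preincubated 5 hrs at 37 C, then given compounds, incubated 18 hrs at 37 C, and read by CCF4 beta-lactamase fluorescence; IC50 from Hill fits.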

[21] = target: Peroxisome proliferator-activated receptor delta (Homo sapiens) (UniProt Q03181); experiment: as above
Chain of Peroxisome proliferator-activated receptor delta (Homo sapiens) (Q03181 whole entry, looked up): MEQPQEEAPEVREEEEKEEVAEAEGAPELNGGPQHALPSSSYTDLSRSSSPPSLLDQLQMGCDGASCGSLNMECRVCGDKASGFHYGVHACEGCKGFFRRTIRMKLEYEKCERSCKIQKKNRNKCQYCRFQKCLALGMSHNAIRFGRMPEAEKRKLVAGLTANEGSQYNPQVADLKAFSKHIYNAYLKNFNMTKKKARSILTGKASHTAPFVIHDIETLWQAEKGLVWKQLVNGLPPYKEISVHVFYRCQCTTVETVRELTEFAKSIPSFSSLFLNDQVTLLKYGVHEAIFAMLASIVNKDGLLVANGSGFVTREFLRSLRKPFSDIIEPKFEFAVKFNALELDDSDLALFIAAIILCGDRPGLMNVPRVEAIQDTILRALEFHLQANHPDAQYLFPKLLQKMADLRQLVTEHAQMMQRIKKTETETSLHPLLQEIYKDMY
In short: as §1

[22] = target: Peroxisome proliferator-activated receptor gamma (Homo sapiens) (UniProt P37231); experiment: qHTS assay for small molecule agonists of peroxisome proliferator-activated receptor gamma signaling (AID 588536; active = well fitted curve in the direction sought with a large enough effect in the signal ratio, with a control signal flat, not every such curve was filed as active; the % refers to the signal ratio;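 note: 0% = DMSO basal wells and 100% = rosiglitazone at 2 µM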)
Chain of Peroxisome proliferator-activated receptor gamma (Homo sapiens) (P37231 whole entry, looked up): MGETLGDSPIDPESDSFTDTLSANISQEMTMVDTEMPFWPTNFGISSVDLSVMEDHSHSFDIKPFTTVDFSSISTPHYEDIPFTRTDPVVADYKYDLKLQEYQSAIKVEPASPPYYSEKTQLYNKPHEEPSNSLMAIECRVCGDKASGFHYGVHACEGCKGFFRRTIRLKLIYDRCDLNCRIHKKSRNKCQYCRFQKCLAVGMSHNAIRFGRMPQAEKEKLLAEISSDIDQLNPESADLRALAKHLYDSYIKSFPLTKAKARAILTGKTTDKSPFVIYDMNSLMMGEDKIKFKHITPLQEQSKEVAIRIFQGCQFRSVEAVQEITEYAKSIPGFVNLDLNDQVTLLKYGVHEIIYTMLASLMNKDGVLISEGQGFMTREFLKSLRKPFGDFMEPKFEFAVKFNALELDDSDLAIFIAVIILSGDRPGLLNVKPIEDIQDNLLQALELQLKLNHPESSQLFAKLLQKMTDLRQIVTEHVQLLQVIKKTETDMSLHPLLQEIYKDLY
In short: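 Test agents, titrated, stimulated HEK293 UAS-bla cells overnight (16 h, 37 C). Substrate CCF4 was then added for two hours at room temperature before fluorescence reading.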

Clc1cc(Cl)c(-c2cc(Cl)c(Cl)cc2Cl)cc1Cl
34.2% and 61.4%: max response [20]
inactive: Potency [1] | Potency [2] | Potency [3] | Potency [4] | Potency [5] | Potency [6] | Potency [7] | Potency [8] | Potency [9] | Potency [10] | Potency [11] | Potency [12] | Potency [13] | Potency [14] | Potency [15] | outcome [16] | activation [17] 4.83% | activation [18] 0.333% and 5.15% | Potency [19] | Potency [21] | outcome [22]
